Test results as given in paper PMC4336329 (PLoS ONE, 2015).
Out of some 310,000 compounds screened, about 14,000 (4.5%) showed an effect of 50% or more. Effects have a minus sign here. For the sample, strong results were picked, then their nearest neighbours and some compounds at random.

Target: human ether-à-go-go-related gene (hERG) potassium channel (human, UniProt Q12809)
Assay: primary screen, population patch clamp on CHO cells stably expressing hERG; higher = less effect of the substance
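Further: peak tail current of the secondary pulse compared with the same well before compound.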

Chain of human ether-à-go-go-related gene (hERG) potassium channel (Q12809 whole entry, looked up): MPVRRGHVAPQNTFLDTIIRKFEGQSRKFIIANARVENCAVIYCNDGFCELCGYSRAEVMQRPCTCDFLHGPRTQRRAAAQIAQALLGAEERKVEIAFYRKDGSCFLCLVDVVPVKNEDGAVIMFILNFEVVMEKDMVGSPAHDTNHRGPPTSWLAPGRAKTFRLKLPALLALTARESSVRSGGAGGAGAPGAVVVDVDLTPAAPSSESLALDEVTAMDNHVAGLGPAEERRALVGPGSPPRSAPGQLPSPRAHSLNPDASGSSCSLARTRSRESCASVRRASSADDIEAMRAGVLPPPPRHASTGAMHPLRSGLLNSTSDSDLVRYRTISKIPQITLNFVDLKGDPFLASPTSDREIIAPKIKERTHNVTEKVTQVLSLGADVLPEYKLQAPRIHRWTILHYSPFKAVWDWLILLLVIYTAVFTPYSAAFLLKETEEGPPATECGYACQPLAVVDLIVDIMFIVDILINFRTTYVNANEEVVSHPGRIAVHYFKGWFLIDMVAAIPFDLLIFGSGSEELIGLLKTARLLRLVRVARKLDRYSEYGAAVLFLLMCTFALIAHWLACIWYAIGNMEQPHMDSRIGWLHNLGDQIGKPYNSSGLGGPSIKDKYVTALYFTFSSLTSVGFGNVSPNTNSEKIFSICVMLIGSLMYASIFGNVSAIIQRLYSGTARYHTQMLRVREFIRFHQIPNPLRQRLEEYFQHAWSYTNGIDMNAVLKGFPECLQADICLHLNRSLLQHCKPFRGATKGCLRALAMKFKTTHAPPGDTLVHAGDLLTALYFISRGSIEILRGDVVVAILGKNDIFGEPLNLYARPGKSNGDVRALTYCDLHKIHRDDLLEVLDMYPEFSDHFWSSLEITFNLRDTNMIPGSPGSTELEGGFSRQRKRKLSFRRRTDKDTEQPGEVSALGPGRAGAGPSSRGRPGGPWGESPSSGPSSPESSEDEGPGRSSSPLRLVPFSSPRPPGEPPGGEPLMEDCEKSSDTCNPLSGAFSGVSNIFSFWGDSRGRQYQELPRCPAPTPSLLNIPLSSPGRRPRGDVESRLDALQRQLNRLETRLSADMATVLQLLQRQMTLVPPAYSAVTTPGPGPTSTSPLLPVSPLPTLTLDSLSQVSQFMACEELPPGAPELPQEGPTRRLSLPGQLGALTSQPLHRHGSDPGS

SMILES	hERG current change (%, negative = inhibition) at 10uM [%]
COC(=O)c1sccc1NC(=O)Nc1ccccc1C	9.22
COc1ccc(C(=O)NCC(=O)OCC(=O)c2ccc(Cl)cc2)cc1OC	-58.6
O=C1CCCC/C1=C/NCc1ccc(F)cc1	6.07
O=C(NCc1ccco1)c1ccc(N2CCCC2=O)cc1	4.3
COc1ccc(CN(C)C(=O)COC(=O)c2c(C)nn(-c3ccc(F)cc3)c2Cl)cc1	-71.1
Cc1cccn2c(=O)c3cc(C(=O)NC4CCCC4)c(=N)n(CCCN4CCOCC4)c3nc12	-74.7
CC(C)=CCCC(C)CN1CCC(n2nccc2NC(=O)c2ccccc2)CC1 (stereo not shown)	-69.6
O=C(NC(=S)Nc1ccc(CN2CCCCC2)cc1)c1cc2ccccc2o1	-24.3
COc1ccccc1N(CC(=O)NC1CCCC1)C(=O)C1(C)CC(=O)N=C2C=CC(C)=CN21 (stereo not shown)	12.5
CC(C)CCOP(=O)(c1ccc(N(C)C)cc1)C(O)c1ccc(C(C)C)cc1 (stereo not shown)	11.7
COc1ccc(COC(=O)C2=C(C)NC(=O)NC2c2ccc(O)c(OC)c2)cc1 (stereo not shown)	-3.97
COc1ccc(-n2nc(C(=O)NCC(=O)N3CCN(c4cccc(Cl)c4)CC3)c3ccccc3c2=O)c(OC)c1	-2.74
C#CCNC(=O)C1=C[C@@H](c2ccc(Br)cc2)[C@H](CCCO)[C@@H](OCC)O1	-28.4
COc1ccc(CCn2c(=N)c(S(=O)(=O)c3ccccc3)cc3c(=O)n4ccccc4nc32)cc1	10.9
Cc1ccc(S(=O)(=O)N2CCN(C(=O)COC(=O)c3c(C)noc3C)CC2)c(C)c1	-18.8
O=C(NCC(=O)N1CCN(c2ncc(C(F)(F)F)cc2Cl)CC1)c1ccc(Br)o1	-50.6
CN(C(=O)C1CCOC1)c1nnc(-c2cnccn2)s1 (stereo not shown)	11.1
COC(=O)C1=C(C)N(c2ccc(Br)cc2)C(=O)/C1=C\c1ccco1	2.22
CN(C)c1ccc(C2CC(=O)NC3=C2C(=O)CC(C)(C)C3)cc1 (stereo not shown)	1.9
CN1CCN(c2ccc(S(=O)(=O)N3CCCCC3)cc2NC(=O)CCc2ccccc2)CC1	-53.3
Cn1c(=O)c2[nH]c(-c3ccc(S(=O)(=O)O)cc3)nc2n(C)c1=O.O	10.2

SMILES	hERG current change (%, negative = inhibition) at 10uM [%]
CC(C)C1CC(c2csc(N)n2)CCO1 (stereo not shown)	18.8
C=CCn1cc(C(=O)NCCOC)c(=O)c2cc(S(=O)(=O)N(CC)CC)ccc21	-13.9
CCCCCCn1c(O)c(C=NCCN2CCCCC2)c(=O)[nH]c1=O	-51.9
O=C(CN1CCN(Cc2ccccc2)CC1)N/N=C/c1ccco1	-5.43
Nc1c(C(=O)Nc2ccc(Cl)c(C(=O)O)c2)sc2nc3c(cc12)CCCC3	-3.17
O=C(Nc1ccc(N2CCOCC2)cc1)c1cccc(S(=O)(=O)N2CCCC2)c1	1.96
COc1ccc(CCNC(=O)c2ccc(-c3ccc([N+](=O)[O-])cc3)o2)cc1OC	-60.7
COc1ccc(Cn2nnnc2CN(CCCN2CCOCC2)Cc2cc3cc(OC)ccc3[nH]c2=O)cc1	-42.7
Nc1ccc(-c2cc(N)n(-c3ccccc3)n2)cc1	0.669
Cc1cc2oc(=O)cc(CN3CCCCC3)c2cc1O	-1.42
O=C(c1cc2ccccc2o1)N(Cc1ccco1)Cc1cccs1	-35.4
FC(F)(F)c1cc(-c2ccccc2)nc2ncnn12	7.8
COc1cccc(-c2nnc(SCc3ccc(C#N)cc3)n2Cc2ccco2)c1	-70.3
COCCN(CCOC)S(=O)(=O)c1ccc(C(=O)Nc2nc(C)c(C(C)=O)s2)cc1	13
C=CCn1cnc2c(oc3ccccc32)c1=O	4.04
COc1ccc(OC)c(Nc2nc(-c3ccccc3O)nc3ccccc23)c1	18.7
COc1ccc(CC(=O)NCc2ccc(F)cc2)cc1S(=O)(=O)N1CCOCC1	-8.29
Cc1sc2ncnc(N3CCN(S(=O)(=O)c4ccc(Br)cc4)CC3)c2c1C	-47.5
CCN(CC)CCNC(=O)CCc1c(C)nc2c(c(C)nn2-c2ccc(C)cc2)c1C	-55.4
COc1cc([N+](=O)[O-])ccc1NC(=O)C[n+]1ccccc1C.[Cl-]	11
COc1cc(OC)cc(C(=O)NC(C(=O)Nc2ccc3c(c2)OCCO3)C(C)C)c1 (stereo not shown)	-11

SMILES	hERG current change (%, negative = inhibition) at 10uM [%]
O=C(/C=C/c1ccc([N+](=O)[O-])cc1)NCc1ccco1	-24.1
Cc1cc(C)cc(C(=O)Nc2cccc(NC(=O)c3ccco3)c2)c1	-14.2
CCN(CC)S(=O)(=O)c1cccc(C(=O)NCCCN2CCOCC2)c1	9.9
Cc1ccsc1C(=O)C1CCCN(Cc2ccc(-n3cccn3)cc2)C1 (stereo not shown)	-67.7
O=C(NCCNc1nccc(C(F)(F)F)n1)c1cccc(C(F)(F)F)c1	-8.47
CN1CCc2c(OCC(=O)NC3CCCCC3)cccc2C1=O	13.6
O=C(CCN1CCN(c2ccccc2)CC1)c1ccc(Br)cc1	-55.1
O=S(=O)(N/N=C/c1ccc(N2CCOCC2)cc1)c1ccc(Br)cc1	15.1
COc1ccccc1C1(CCN=Cc2ccc(N(C)C)cc2)CCOC(C)(C)C1 (stereo not shown)	-2.03
Cc1ccccc1NC(=O)CC1c2ccccc2CC(C)(C)N1C (stereo not shown)	4.03
O=C(NCCCc1ccccc1)C1CCC(=O)N(Cc2ccc(Cl)cc2)C1 (stereo not shown)	-61.3
O=C(O)c1cccc2c(-c3ccccc3)c(-c3ccccc3)[nH]c12	18.5
COc1ccc2c(C)cc(N3CCN(Cc4ccccc4)CC3)nc2c1	-29.6
COc1ccc(Nc2nc(N)nc(CN3CCOCC3)n2)cc1	-5.46
CC(=O)NCCC(=O)N1CCCC(C(=O)c2ccc3c4c(cccc24)CC3)C1 (stereo not shown)	-18.5
CCc1ccc(-c2nc(CN3CCCC(C(=O)O)C3)c(C)o2)cc1 (stereo not shown)	14.2
Cc1cc(C)nc(Sc2nc(C)nc3c2oc2ccccc23)n1	-1.57
COc1cc(CN2CCC(n3nccc3NC(=O)c3ccc4c(c3)OCO4)CC2)ccc1O	-6.7
O=C(NCC1(N2CCCCC2)CCCCC1)c1ccc(NS(=O)(=O)c2ccc(F)cc2)cc1	-42.9
COc1ccc2oc(C(=O)CCC(=O)O)c(N)c2c1	4.93
COC(=O)c1cc(S(=O)(=O)NCc2ccccc2Cl)c[nH]1	17.1

SMILES	hERG current change (%, negative = inhibition) at 10uM [%]
Cc1nc(N(C)Cc2ccccc2)c2nnn(Cc3ccccc3)c2n1	-37.9
N#C/C(=C\c1ccc(F)c(Cl)c1)S(=O)(=O)c1ccccn1	-6.64
CC(C)Cc1nc2oc3c(=O)[nH]cnc3c2c2c1CCCC2	-6.24
CN1CCN(Cc2nnc3n2-c2ccc(Cl)cc2C(c2ccccc2)=NC3)CC1.O=CO	-64.7
N#Cc1ccc(-c2csc(-c3ccno3)n2)cc1	-14.6
C/C=C/c1ccc(OCCNCc2ccccc2)c(OC)c1.O=C(O)C(=O)O	-39.8
O=C(CSc1nnc2c(n1)[nH]c1ccc(F)cc12)N1CCOCC1	5.63
CCOc1ccccc1C1C(C#N)=C(N)Oc2cc(N)ccc21 (stereo not shown)	-5.58
N#Cc1c(-c2ccccc2)cc(-c2ccccc2)nc1SCCC(=O)O	18.4
O=C(NCC(=O)N1CCC2(CC1)NCCc1[nH]cnc12)c1cccc(Cl)c1	12.5
O=C(N/N=C/c1ccc(O)c([N+](=O)[O-])c1)C1CC1(c1ccccc1)c1ccccc1 (stereo not shown)	-50.7
O=C(Nc1ccccc1-c1nnn(CC(=O)N2CCc3ccccc3C2)n1)C1CCC1	-52.8
COc1ccc(NC(=O)CN2C(=O)NC3(CCCC3)C2=O)cc1	13.7
Cc1ccc(NC(=O)CSc2nc3ccccc3c(=O)n2CCCN2CCCCC2)cc1Cl	-73.7
O=C(CSc1nc2c(sc3ccccc32)c(=O)n1CCCN1CCOCC1)NCC1CCCO1 (stereo not shown)	-14.3
Cc1nnc(NC(=O)/C=C/c2ccco2)s1	26.3
O=C(O)/C=C/C(=O)Nc1ccc(OC(F)(F)F)cc1Br	15.7
COCc1c(C#N)c(NCc2cc(OC)c(OC)c(OC)c2)nc(C)c1[N+](=O)[O-]	-12.2
Cc1cccc(NC(=O)C2CCN(C(=O)c3ccc(F)cc3)CC2)n1	-0.274
